In PubChem BioAssay (NCI):
About 83,000 compounds went through this panel and 20% of them were active in at least one assay; those are over-represented in the sample as a whole.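 Note: values are percent growth. 100 is the growth of untreated cells, values between 100 and 0 indicate rising inhibition; between -100 and 0 indicates cell death.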 Values without a mark were called inactive. Activity calls are given as the source filed them. Rule for the calls: active = growth percent below 10; inactive = the rest.

Experiments:
Experiment in all cases: NCI-60 one-dose screen, 48 h (100 = growth as untreated, 0 = no growth, -100 = all killed)
Details in all cases: 10 µM unless noted
NCI-H23 lung = system: NCI-H23 lung
NCI-H226 lung = system: NCI-H226 lung
NCI-H322M lung = system: NCI-H322M lung
HOP-62 NSCLC = system: HOP-62 NSCLC
NCI-H460 lung = system: NCI-H460 lung
HOP-92 NSCLC = system: HOP-92 NSCLC
NCI-H522 lung = system: NCI-H522 lung
A549/ATCC NSCLC = system: A549/ATCC NSCLC
786-0 renal = system: 786-0 renal
COLO 205 colon = system: COLO 205 colon

Compound	growth (NCI-H23 lung)	growth (NCI-H226 lung)	growth (NCI-H322M lung)	growth (HOP-62 NSCLC)	growth (NCI-H460 lung)	growth (HOP-92 NSCLC)	growth (NCI-H522 lung)	growth (A549/ATCC NSCLC)	growth (786-0 renal)	growth (COLO 205 colon)
COCc1cnccc1NC1CCCCCC1	103%	95.7%	98.6%	99.9%	108%	91.2%	89.9%	96.3%	106%	121%
CCCCCN1C=C/C(=C\C(=O)n2ccc3ccccc32)c2ccccc21	77%	70.3%	87.7%	81.9%	91%	83.3%	77%	89.4%	94.8%	89.4%
C[C@H]1[C@H]2[C@H]3CC[C@@H]4[C@@]5(C)CC[C@H](O)C(C)(C)[C@@H]5CC[C@@]4(C)[C@]3(C)CC[C@]23CO[C@]1(C)[C@@H](C(=O)/C=C\c1ccco1)C3	98.5%	99.7%	88.3%	104%	109%	65.4%	87.8%	104%	104%	-2.3% (active)
O=C(CCN1CCCC1)Nc1ccc2c(Nc3ccc(Br)cc3)c3ccccc3nc2c1	18.8%	62%	-11.4% (active)	-19.5% (active)	-69.2% (active)	31.3%	-25% (active)	-42.4% (active)	42.8%	-42.9% (active)
N#CC1=C(/N=C/c2ccccc2)Oc2c(ccc3ccccc23)C1c1ccc([N+](=O)[O-])cc1 (stereo not given)	80.2%	65.3%	93.8%	89.1%	95.2%	88.5%	86.2%	101%	102%	109%
NC1[C@H](c2c[nH]c3ccccc23)c2c([nH]c3ccccc23)[C@H]1c1c[nH]c2ccccc12 (stereo not given in full)	85.7%	92.1%	91.6%	90.1%	97.1%	84.2%	88.5%	90.6%	96.4%	110%
NC(=NCc1ccccc1)C(N=Nc1ccccc1)C(=O)NCc1ccccc1 (stereo not given)	65.3%	109%	101%	92.2%	50.1%	99%	63.4%	1.29% (active)	92.4%	79.5%
COc1cc(-c2csc(NC(=O)c3cc(F)cc(C(F)(F)F)c3)n2)cc(OC)c1OC	49.8%	27.7%	68%	39.3%	19.5%	51.2%	-10.8% (active)	64.4%	29.4%	25.5%
Nc1c(S(=O)(=O)O)cc2c3c(cccc13)C(=O)OC2=O	94.9%	105%	107%	93.9%	105%	90.7%	104%	116%	102%	111%
Cn1c(N2NC(=O)C(N=Nc3ccc(S(N)(=O)=O)cc3)C2=O)nc(-c2ccco2)c(C#N)c1=O (stereo not given)	70%	94.9%	107%	96.4%	103%	32.3%	-40.5% (active)	109%	100%	77.1%
COc1cc(NCCCCCNC(C)(C)C)c2ncccc2c1	93.1%	86.5%	93.3%	92.7%	111%	79.4%	67.8%	88.1%	95.6%	110%
COc1cc(C2C3=C(COC3=O)N(CCO)c3cc4c(cc32)CCC4)cc(OC)c1OC (stereo not given)	-26.2% (active)	2.98% (active)	39.8%	7.11% (active)	-44.8% (active)	78.2%	-26.7% (active)	28.9%	-4.65% (active)	-98.8% (active)
O=C(Nc1ccccc1)Nc1ccc2cc3ccc(NC(=O)Nc4ccccc4)cc3nc2c1	23.7%	91%	61.6%	46.1%	92.6%	87.6%	-4.64% (active)	101%	25.7%	3.12% (active)
CCCCC/C=C/C(C)=C/C1CC(C)C/C=C/CCC(O)C(OC(N)=O)CCC(C)CC(O)C(C)C(=O)O1 (stereo not given)	97.6%	104%	101%	82.7%	67%	24.5%	79.2%	85%	77.9%	121%
Cc1ccc(-n2c3c(c(-c4ccccc4)c2-c2ccccc2)C2=NCCN2C=N3)cc1	84.2%	72%	96.6%	97.6%	90.9%	87%	80.2%	93.7%	95%	101%
COc1ccc(C(=O)CC#N)cc1	107%	98%	120%	122%	108%	119%	113%	104%	107%	117%
CC(C)(C)c1cc(C=O)cc(C(C)(C)C)c1O	112%	97.8%	101%	106%	111%	79.5%	90.7%	101%	107%	100%
C/C=C(\C)C(=O)NC1=CC[C@@]2(C)C(=CCC3C2CC[C@@]2(C)C3CC[C@@H]2C(C)N(C)C)C1=O (stereo not given in full)	39.2%	89.6%	36.9%	46.4%	17.4%	40.6%	77.9%	60.8%	44.2%	-8.4% (active)
COc1ccccc1NS(=O)(=O)c1cccc(C(=O)Nc2ccc(Br)cc2)c1	35.9%	44.2%	53.1%	62.9%	47%	38.9%	46.7%	46%	59.5%	57.9%
O=C1Nc2cc(-c3cccc([N+](=O)[O-])c3)ccc2/C1=C/c1ccc[nH]1	48.4%	50.6%	58.3%	76.4%	47.6%	72.5%	78.3%	101%	107%	85.9%
CCCCOc1ccc(/C(C)=N/Nc2cc(C)nc3ccc(Br)cc23)cc1	90.7%	89.6%	103%	88.7%	14.2%	78.4%	96.9%	92.5%	95.1%	26.5%
O=S(=O)(NCCNc1nccc(-c2c(-c3cccc(O)c3)nc3occn23)n1)c1cccc(F)c1	97.9%	105%	97.3%	121%	95.9%	93%	81.1%	92.6%	91.5%	30.1%
Oc1ccc(C(c2ccc(O)cc2)c2ccc(Br)cn2)cc1	-18.2% (active)	-14% (active)	-27.3% (active)	77.5%	107%	-0.572% (active)	42.6%	37.3%	89.7%	1.1% (active)
COC(=O)C(CC=O)C(=O)C(=O)Nc1cccc(C(F)(F)F)c1 (stereo not given)	101%	98.7%	97.3%	82.2%	98.6%	95.1%	87.2%	78.1%	107%	110%
CCOc1ccc(Nc2nc(-c3ccc4c(c3)NC(=O)CO4)cs2)cc1	45.7%	46.9%	84.8%	95.9%	40.7%	87.3%	14.6%	71.7%	71.1%	88.5%
O=C(CSc1nc2ccccc2[nH]1)NCc1ccccc1	100%	95.9%	97.4%	88.5%	103%	105%	98.3%	100%	102%	111%
